Results on six compounds are retold here after PubChem BioAssay (EPA / NIEHS).

Values joined by “and” are separate entries in the source; they are usually repeats but may differ in a detail not shown here. Equal values may be shown once. Active and inactive are the calls of the source. How the source made its calls: active means hit-call score of the fitted dose curve at least 0.9, where 1 is the maximum; inactive means score below 0.9.

As a reminder, the AC50 is the midpoint of the concentration-response curve, whichever way the signal moves.

Assay [1] can be described thus: BSK_BF4T_SRB: Viability Assessment in the BioMAP Diversity Plus: BF4T Assay (AID 2284274).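 On AC50: measured 24 h after compound addition.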 Conditions: primary human bronchial epithelial cells with fibroblasts. Summed up:
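Cytotoxicity measured as total protein: cells fixed with 10% TCA, stained with 0.1% SRB, read at 560 nm. Bronchial epithelial/dermal fibroblast co-culture, 24 h after dosing, with positive-direction fitting relative to DMSO.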

Read-out in assay [2]: urokinase Plasminogen Activator (uPA), PLAU (gene 5328)
Description: BSK_BF4T_uPA: BioMAP Diversity Plus: BF4T Assay for urokinase Plasminogen Activator (uPA) Biomarker Activity (AID 2284275). Conditions: primary human bronchial epithelial cells with fibroblasts. Summed up:
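uPA levels measured by ELISA at 24 hours in BF4T cultures (bronchial epithelial cells plus dermal fibroblasts) and compared with DMSO; cytotoxicity tracked in parallel cultures by sulforhodamine B staining.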

Read-out in assay [3]: Matrix Metallopeptidase 9 (MMP9), MMP9 (gene 4318)
Description: BSK_BF4T_MMP9: BioMAP Diversity Plus: BF4T Assay for Matrix Metallopeptidase 9 (MMP9) Biomarker Activity (AID 2284276). Conditions: primary human bronchial epithelial cells with fibroblasts. In a few lines: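 MMP-9 levels were measured by ELISA after 24 h exposure of bronchial epithelial cell/dermal fibroblast co-cultures, with DMSO as baseline. Parallel cultures were stained with 0.1% SRB after TCA fixation, read at 560 nm, to flag overt cytotoxicity.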

Read-out in assay [4]: Interleukin-8 (IL8), CXCL8 (gene 3576)
Description: BSK_IMphg_IL8: BioMAP Diversity Plus: IMphg Assay for Interleukin-8 (IL8) Biomarker Activity (AID 2284277). Conditions: primary human endothelial cells with macrophages. Summed up:
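IL-8 levels were measured by ELISA 24 h after dosing in primary human venular endothelial cell–macrophage cultures, referenced to DMSO; parallel SRB staining monitored overt cytotoxicity.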

Read-out in assay [5]: Intercellular Adhesion Molecule 1 (ICAM1), ICAM1 (gene 3383)
Description: BSK_BE3C_ICAM1: BioMAP Diversity Plus: BE3C Assay for Intercellular Adhesion Molecule 1 (ICAM1) Biomarker Activity (AID 2284278).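 On outcome: cell-surface ICAM-1 protein level quantified by ELISA.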 Particulars: primary human bronchial epithelial cells. In a few lines: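 ICAM-1 quantified by ELISA and fitted against DMSO baseline, 24 h post-dosing in BE3C cultures of primary human lung bronchial epithelial cells. Cytotoxicity checked in parallel cultures by total protein SRB staining.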

Read-out in assay [6]: Interferon-inducible T-cell alpha chemoattractant (ITAC), CXCL11 (gene 6373)
Description: BSK_BE3C_ITAC: BioMAP Diversity Plus: BE3C Assay for Interferon-inducible T-cell alpha chemoattractant (ITAC) Biomarker Activity (AID 2284279). Particulars: primary human bronchial epithelial cells. In a few lines:
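The assay measures I-TAC levels by ELISA in human primary bronchial epithelial cell cultures 24 hours after chemical treatment. Values reflect signal increase over the DMSO baseline.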

Read-out in assay [7]: Interleukin-8 (IL8), CXCL8 (gene 3576)
Nature of the assay: BSK_BE3C_IL8: BioMAP Diversity Plus: BE3C Assay for Interleukin-8 (IL8) Biomarker Activity (AID 2284280). Conditions: primary human bronchial epithelial cells. In a few lines:
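Dose human bronchial epithelial cells with chemical; incubate 24 h; quantify IL-8 by ELISA; fit response upward versus DMSO controls.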

Read-out in assay [8]: Epidermal growth factor receptor (EGFR), EGFR (gene 1956)
Nature of the assay: BSK_BE3C_EGFR: BioMAP Diversity Plus: BE3C Assay for Epidermal growth factor receptor (EGFR) Biomarker Activity (AID 2284281). Particulars: primary human bronchial epithelial cells. In a few lines: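 ELISA read-out of EGFR levels on human bronchial epithelial primary cells collected 24 h post-dosing. DMSO served as negative control and baseline for gain-of-signal fitting.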

Read-out in a further assay: KRT18 (gene 3875)
Nature of the assay: BSK_BE3C_Keratin818: BioMAP Diversity Plus: BE3C Assay for Keratin 818 Biomarker Activity (AID 2284282). Particulars: primary human bronchial epithelial cells. In a few lines:
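ELISA readout of Keratin 8/18 in human primary bronchial epithelial cultures after 24 h chemical exposure, DMSO baseline. Parallel SRB staining (0.1%, TCA-fixed, 560 nm) served as cytotoxicity check.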

Read-out in assay [9]: Matrix Metallopeptidase 9 (MMP9), MMP9 (gene 4318)
Description: BSK_BE3C_MMP9: BioMAP Diversity Plus: BE3C Assay for Matrix Metallopeptidase 9 (MMP9) Biomarker Activity (AID 2284283). Conditions: primary human bronchial epithelial cells. Summed up: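 Human primary bronchial epithelial cells exposed 24 h to compound. MMP9 quantified by ELISA. SRB total-protein staining of parallel cultures assesses cytotoxicity. Positive-direction fit relative to DMSO.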

Read-out in assay [10]: Plasminogen activator inhibitor-1 (PAI1), SERPINE1 (gene 5054)
Nature of the assay: BSK_CASM3C_PAI1: BioMAP Diversity Plus: CASM3C Assay for Plasminogen activator inhibitor-1 (PAI1) Biomarker Activity (AID 2284284).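 Further: PAI-1 protein level measured by ELISA 24 h after dosing.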 Conditions: primary human coronary artery smooth muscle cells.

Read-out in assay [11]: Monocyte Chemoattractant Protein-1 (MCP1), CCL2 (gene 6347)
Nature of the assay: BSK_hDFCGF_MCP1: BioMAP Diversity Plus: hDFCGF Assay for Monocyte Chemoattractant Protein-1 (MCP1) Biomarker Activity (AID 2284285). Conditions: primary human foreskin fibroblasts. Summed up:
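MCP-1 ELISA readout was taken 24 hours after dosing primary human dermal fibroblasts in the hDFCGF system, with DMSO as baseline. Parallel sulforhodamine B staining of total protein tracked overt cytotoxicity.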

Read-out in assay [12]: Vascular cell adhesion molecule 1 (VCAM1), VCAM1 (gene 7412)
Description: BSK_IMphg_VCAM1: BioMAP Diversity Plus: IMphg Assay for Vascular cell adhesion molecule 1 (VCAM1) Biomarker Activity (AID 2284286). Particulars: primary human endothelial cells with macrophages. In a few lines:
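ELISA read-out of VCAM-1 on venular endothelial cell/macrophage co-cultures at 24 h post-treatment, with DMSO as baseline and positive-direction fitting. Parallel sulforhodamine B total-protein staining (560 nm) served as the overt cytotoxicity measure.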

Read-out in assay [13]: Intercellular Adhesion Molecule 1 (ICAM1), ICAM1 (gene 3383)
Nature of the assay: BSK_hDFCGF_ICAM1: BioMAP Diversity Plus: hDFCGF Assay for Intercellular Adhesion Molecule 1 (ICAM1) Biomarker Activity (AID 2284287). Conditions: primary human foreskin fibroblasts. Summed up:
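ICAM-1 ELISA readout 24 h after dosing, DMSO as baseline, in human dermal foreskin fibroblast cultures. Cytotoxicity checked in parallel wells by SRB staining (0.1% SRB, 10% TCA fixation, 560 nm).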

Read-out in another assay: CD40, CD40 (gene 958)
Description: BSK_IMphg_CD40: BioMAP Diversity Plus: IMphg Assay for CD40 Biomarker Activity (AID 2284288). Particulars: primary human endothelial cells with macrophages. In a few lines:
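ELISA read-out of cell-surface CD40 at 24 h in human venular endothelial cell/macrophage co-cultures. Activity fitted in the positive direction against DMSO; parallel SRB staining (560 nm) gauges overt cytotoxicity.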

Read-out in assay [14]: TIMP metallopeptidase inhibitor 2 (TIMP2), TIMP2 (gene 7077)
Description: BSK_hDFCGF_TIMP2: BioMAP Diversity Plus: hDFCGF Assay for TIMP metallopeptidase inhibitor 2 (TIMP2) Biomarker Activity (AID 2284289). Conditions: primary human foreskin fibroblasts. In a few lines:
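Primary human foreskin fibroblasts in the hDFCGF system, dosed for 24 h; TIMP-2 level measured by ELISA, fitted in the positive direction against DMSO; cytotoxicity checked in parallel by sulforhodamine B total protein staining.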

Read-out in assay [15]: Interleukin-1 alpha (IL1a), IL1A (gene 3552)
Description: BSK_IMphg_IL1a: BioMAP Diversity Plus: IMphg Assay for Interleukin-1 alpha (IL1a) Biomarker Activity (AID 2284290). Conditions: primary human endothelial cells with macrophages. Summed up:
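IL-1α is quantified by ELISA at 24 h in the endothelial/macrophage IMphg co-culture, with gain of signal fitted relative to DMSO. Parallel SRB total-protein staining flags overt toxicity.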

A short description of assay [16]: BSK_IMphg_SRB: Viability Assessment in the BioMAP Diversity Plus: IMphg Assay (AID 2284292).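 Further: measured one day after compound addition.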 Conditions: primary human endothelial cells with macrophages. In a few lines:
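SRB viability endpoint: cultures of human endothelial cells plus macrophages fixed with 10% TCA, stained with 0.1% SRB, read at 560 nm 24 h post-dosing. Only gain-of-signal fitted, relative to DMSO.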

For the compound `O=C(O)C(F)(F)C(F)(F)C(F)(F)OC(F)(F)F`, the outcome in assay [1], in assay [2], in assay [3], in assay [4], in assay [5] and in assay [6] was inactive. The outcome (in assay [7]; in assay [8]; with KRT18 (gene 3875); in assay [9]; in [10]; in [11]) was inactive. The outcome in assay [12] is “inactive”; in [13], “inactive”; with CD40, CD40 (gene 958) it was “inactive”; in assay [14] it was “inactive”; in assay [15], “inactive”.
Turning to `OCC(F)(F)C(F)(F)C(F)(F)C(F)(F)C(F)(F)C(F)(F)C(F)(F)C(F)(F)CO`, the AC50 in assay [1] is 26.2 µM (active) and 30 µM (active); in assay [3], 27.6 µM (active) and 23.7 µM (active); in assay [5], 44.7 µM (active) and 40.3 µM (active); in assay [6] it was 39.6 µM (active) and 31.6 µM (active); in [7], 19.7 µM (active) and 5.95 µM (active); in assay [8], 30 µM (active) and 25.2 µM (active). Besides, the AC50 in assay [9] is 34.8 µM (active) and 22.1 µM (active); in [11], 51 µM (active) and 42.3 µM (active); in assay [12] it was 51.5 µM (active) and 54.6 µM (active); in assay [13], 54.5 µM (active) and 46.2 µM (active); with CD40, CD40 (gene 958), 46.5 µM (active) and 41.2 µM (active); in assay [15], 47.6 µM (active) and 50.3 µM (active). The outcome (in assay [2]; with KRT18 (gene 3875); in [10]; in assay [14]) was inactive.
As for `NC(=O)C(F)(F)C(F)(F)C(F)(F)C(F)(F)C(F)(F)C(F)(F)C(F)(F)F`, the outcome in assay [1], in [2], in [3], in assay [5], in [6] and in assay [7] was inactive. The outcome (in assay [8]; in the assay with KRT18 (gene 3875); in assay [9]; in assay [10]; in assay [11]; in assay [12]) was inactive. The outcome in assay [13] was “inactive”; in the assay with CD40, CD40 (gene 958), “inactive”; in assay [14], “inactive”; in assay [15] it was “inactive”.
Consider `CCN=C1C=CC(=C(c2ccc(N(CC)CC)cc2)c2ccc(N(CC)CC)cc2)c2ccccc21`, for which the AC50 in assay [5] is 3.19 µM (active) and 2.57 µM (active); in assay [6], 2.7 µM (active) and 2.3 µM (active); in assay [7], 4.21 µM (active) and 3.7 µM (active); with KRT18 (gene 3875), 1.61 µM (active) and 1.51 µM (active); in [9], 1.07 µM (active) and 490 nM (active); in [10], 5.67 µM (active) and 5.38 µM (active). In addition, the AC50 was 1.63 µM (active) and 1.44 µM (active) in [11]; 1.9 µM (active) and 1.77 µM (active) in assay [13]; 677 nM (active) and 195 nM (active) in [14]. Further, in assay [8], the outcome was inactive.
As to `COC(F)(C(F)F)C(F)(F)F` (configuration not stated), the result in [1], in assay [2], in assay [3], in assay [5], in assay [6] and in assay [7] was inactive. Further, the result (in assay [8]; with KRT18 (gene 3875); in [9]; in assay [10]; in assay [11]; in assay [12]) was inactive. Further, the outcome in assay [13] is “inactive”; with CD40, CD40 (gene 958), “inactive”; in assay [14] it was “inactive”; in assay [15] it was “inactive”.
As to `OCCCCC(F)(F)C(F)(F)C(F)(F)C(F)(F)F`, the outcome in assay [1], in [2], in [3], in [5], in [6] and in assay [7] was inactive. For the same compound, the result (in assay [8]; with KRT18 (gene 3875); in assay [9]; in assay [10]; in assay [11]; in assay [12]) was inactive. Also, the outcome was “inactive” in assay [13]; “inactive” with CD40, CD40 (gene 958); “inactive” in assay [14]; “inactive” in assay [15]; “inactive” in [16].
